# Measurements taken from PubChem BioAssay (NCATS).
# Results filed as inconclusive are left out. Activity calls are given as the source filed them. The call rests on the fitted dose curve.
# Assay: S16 Schwann cell PMP22 intronic element beta-lactamase assay (AID 624044); further: nearly all actives have a fitted effect of over 15% in size
# Conditions: S16 rat Schwann cells, PMP22 element beta-lactamase FRET, 24 h; series mostly up to 17.1 µM
# Text: Description: Charcot-Marie-Tooth-Association [CMTA] National Center for Advancing Translational Sciences [NCATS] Charcot-Marie-Tooth (CMT) disease was first characterized by Jean-Martin Charcot and Pierre Marie in France and, independently, by Howard Henry Tooth in England in 1886. CMT is one of the most common inherited neurological diseases, affecting approximately 1 in 2,500 Americans. […] The most prevalent type of CMT is known as CMT1A and caused by a duplication of the PMP22 gene which leads to over-expression of this protein. PMP22 is a glycosylated intrinsic membrane protein accounting for 2-5% of the myelin protein content, and its over-expression results in demyelination and subsequently axonal loss. A pair of cellular transcription-based assays was developed in the S16 rat Schwann cell lines (Hai, M., et al., 2002) stably transfected with orthogonal reporters - firefly luciferase (Fluc) and beta-lactamase (beta-Lac) - whose expression is driven by an intronic regulatory element of the PMP22 gene (Jones, E.A., et al., 2011) to recapitulate endogenous expression of PMP22. The current assay employs Blac as a reporter of PMP22 expression. A comprehensive library of approved drugs, the NCGC Pharmaceutical Collection (Huang, R., et al., 2011), was screened in the cross-validating platform of the orthogonal reporter assays to identify drug modulators inhibitory towards PMP22 expression. A set of counter-screens was devised to address non-specific activity of the library. An ATP-dependent CellTiter-Glo assay (developed by Promega Corp) was utilized to control cell viability. In addition, biochemical Fluc enzyme assay was performed to assess direct inhibition of the Fluc enzymatic activity. References Hai, M., Muja, N., DeVries, G.H., Quarles, R.H. and Patel, P.I. Comparative analysis of Schwann cell lines as model systems for myelin gene transcription studies. J Neurosci Res, 2002. 69(4): pp 497-508 Huang, R., Southall, N., Wang, Y., Yasgar A., Shinn P., Jadhav, A. , Nguyen, D.-T. and Austin, C.P., The NCGC pharmaceutical collection: a comprehensive resource of clinically approved drugs enabling repurposing and chemical genomics. Sci Transl Med, 2011. 3(80): p. 80ps16.
# S16 Schwann cell PMP22 intronic element beta-lactamase assay The beta-Lac-expressing S16 cells were seeded in black clear-bottom 1536 well plates at between 500-750 cells/6uL in DMEM medium containing 10% FBS, w/o phenol red. After overnight incubation at 37 degree Celsius/5% C02, 23 nL of compounds or DMSO were delivered to each well using a pin tool, followed by 24h-incubation at 37 degree Celsius/5% C02. Then one microl of LiveBLAzer FRET B/G detection mix (Invitrogen) was added to each well. An EnVision plate reader (PerkinElmer) was used to detect the dual beta-Lac output composed of fluorescence at 460nm for beta-Lac expression and FRET at 535nm for cell viability. The % signal at 535 nm was scaled to a full range of DMSO and zero and then normalized using the maximum response observed in the screen as 100% activity. The % signal at 460nm was normalized to the average readings of potassium clavulanate (a positive control) - treated cells relative to DMSO-treated cells (0% Activity). The concentration-effect curves were then classified based on curve quality (r2), response magnitude and degree of measured activity.
row,SMILES,outcome
1,C[C@@H](C(=O)O)c1ccc(C(=O)c2cccs2)cc1,inactive
2,C[C@H](NCCc1ccc(O)cc1)[C@@H](O)c1ccc(O)cc1,inactive
3,CN(C)[C@H]1C(=O)C(C(=O)NCN2CCCC2)=C(O)[C@]2(O)C(=O)C3=C(O)c4c(O)cccc4[C@@](C)(O)[C@H]3C[C@@H]12,inactive
4,C[C@@H]1c2cccc(O)c2C(O)=C2C(=O)[C@@]3(O)C(O)=C(C(N)=O)C(=O)[C@@H](N(C)C)[C@@H]3[C@@H](O)[C@@H]21,inactive
5,CC1(C)S[C@@H]2[C@H](NC(=O)[C@H](C(=O)O)c3ccsc3)C(=O)N2[C@H]1C(=O)O,inactive
6,CN1CCCC[C@@H]1CCN1c2ccccc2Sc2ccc(S(C)=O)cc21 (stereo not given in full),inactive
7,CCN(CC)CCC[C@H](C)Nc1ccnc2cc(Cl)ccc12,inactive
8,O=C(Cc1cccs1)NC1C(=O)N2C(C(=O)[O-])=C(C[n+]3ccccc3)CSC12 (stereo not given),inactive
9,C[C@@H](CCc1ccccc1)NC[C@H](O)c1ccc(O)c(C(N)=O)c1,inactive
10,O=C(O)/C=C\c1ccc(Cn2ccnc2)cc1,inactive
11,CCC[C@H]1C(=O)N2C(N(C)C)=Nc3ccc(C)cc3N2C1=O,inactive
12,C[N+](C)(C)CC(O)CC(=O)O (stereo not given),inactive
13,C[C@@H](CN(C)C)CN1c2ccccc2CCc2ccccc21,inactive
14,CO/N=C(\C(=O)N[C@@H]1C(=O)N2C(C(=O)O)=C(COC(C)=O)CS[C@@H]12)c1csc(N)n1,inactive
15,CC(=O)N(CC(O)CN(C(C)=O)c1c(I)c(C(=O)NC[C@@H](O)CO)c(I)c(C(=O)NC[C@@H](O)CO)c1I)c1c(I)c(C(=O)NC[C@@H](O)CO)c(I)c(C(=O)NC[C@@H](O)CO)c1I,inactive
16,O=C(C1CCCCC1)N1CC(=O)N2CCc3ccccc3[C@@H]2C1,inactive
17,COc1cc(/C=C/C(=O)/C=C(O)/C=C/c2ccc(O)c(OC)c2)ccc1O,inactive
18,CCCN[C@@H](C)C(=O)Nc1ccccc1C,inactive
19,CC(=O)O[C@@H](C)C[N+](C)(C)C,inactive
20,CCn1cc(C(=O)O)c(=O)c2cc(F)c(N3CCN[C@@H](C)C3)c(F)c21,inactive

row,SMILES,outcome
1,NC(=O)OC[C@H](O)COc1ccc(Cl)cc1,inactive
2,CN(C)CC/C=C1\c2ccccc2CSc2ccccc21,inactive
3,CCCN[C@@H](C)C(=O)Nc1c(C)csc1C(=O)OC,inactive
4,O=C(c1ccccc1)c1ccc2n1CC[C@H]2C(=O)O,inactive
5,CCN(CC)CC#CCOC(=O)[C@@](O)(c1ccccc1)C1CCCCC1,inactive
6,CN1[C@@H]2CC[C@H]1CC(OC(=O)[C@@H](O)c1ccccc1)C2 (stereo not given in full),inactive
7,COCCc1ccc(OC[C@H](O)CNC(C)C)cc1,inactive
8,C[N+]1(C)CCC[C@@H](OC(=O)C(O)(c2ccccc2)c2ccccc2)C1,inactive
9,CN(C)[C@@H]1C(=O)C(C(N)=O)=C(O)[C@]2(O)C(=O)C3=C(O)c4c(O)ccc(Cl)c4[C@H](O)[C@H]3C[C@@H]12,inactive
10,C/C=C\C(=O)N(CC)c1ccccc1C,inactive
11,COc1ccc(C[C@@H]2c3cc(OC)c(OC)cc3CC[N@+]2(C)CCC(=O)OCCCCCOC(=O)CC[N@@+]2(C)CCc3cc(OC)c(OC)cc3[C@H]2Cc2ccc(OC)c(OC)c2)cc1OC,inactive
12,CC(=O)OCC1=C(C(=O)O)N2C(=O)[C@@H](NC(=O)CSc3ccncc3)[C@@H]2SC1,inactive
13,NC(=O)c1cc[n+](CC2=C(C(=O)O)N3C(=O)[C@@H](NC(=O)[C@H](c4ccccc4)S(=O)(=O)[O-])[C@@H]3SC2)cc1,inactive
14,NS(=O)(=O)c1cc([C@@]2(O)NC(=O)c3ccccc32)ccc1Cl,inactive
15,C[n+]1ccccc1/C=N\O,inactive
16,CO[C@H]1C[C@@H](O[C@@H]2[C@H](C)[C@H](O[C@@H]3O[C@@H](C)C[C@@H](N(C)C)[C@@H]3O)[C@H](C)C[C@]3(CO3)C(=O)[C@H](C)[C@H](O)[C@H](C)[C@H](C)OC(=O)[C@@H]2C)O[C@@H](C)[C@H]1O,inactive
17,COc1c(O)cc2c(c1O)[C@@H]1O[C@@H](CO)[C@@H](O)[C@@H](O)[C@@H]1OC2=O,inactive
18,CC(C)N1CCN(c2ccc(OC[C@@H]3CO[C@@](Cn4cncn4)(c4ccc(Cl)cc4Cl)O3)cc2)CC1,inactive
19,O=c1[nH]cnc2c1ncn2C1OC(CO)C(O)C1O (stereo not given),inactive
20,CC1(C)O[C@@H]2C[C@H]3[C@H]4C[C@H](F)C5=CC(=O)C=C[C@@]5(C)[C@@H]4[C@H](O)C[C@]3(C)[C@]2(C(=O)CO)O1,inactive
